Assay outcomes deposited in PubChem BioAssay by National Center for Advancing Translational Sciences (NCATS).
12-LOX inh: ALOX12 (human) lipoxygenase inhibition | Potency, µM (doses to about 108 µM), inactives show top-dose activity change, negative = inhibition, usual class: inhibitors | 1.1% of 580,000 active | purified 12hLO, xylenol orange hydroperoxide absorbance | P18054; note: % is set by controls: 0 for no effect and ±100 for the full control effect
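Purified human 12hLO (150 nM final) in 25 mM Hepes, 0.01% Triton X-100, pH 7.0 was preincubated 15 min at room temperature with compound. Then 40 uM arachidonic acid was added, 30 min. Hydroperoxide was read by Fe-XO absorbance ratio 573/405 nm.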
GRP78 ERSR act: inducers of ER stress response in human glioma cells. U87-MG GRP78 promoter luciferase reporter, 16 h. Potency, µM, for inactives: at the highest dose activation, most hits filed as activators. 0.02% of 420,000 active. AID 602332; note: series mostly up to about 76 µM; % of control where 0% means no effect; nearly all actives have a fitted effect of over 35% in size
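Stably transfected U87-MG human glioma cells carrying a GRP78-based luminescent sensor were seeded at 1000 cells/well, pin-dosed with compounds and incubated 16 h. Luciferase reagent was then added, and end-point luminescence was read after 10 min at room temperature.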
Anesthetic bind: binds horse apoferritin like a general anesthetic; P02791; apoferritin/1-aminoanthracene competitive binding, fluorescence; Potency, µM (titrated, usually from 77.5 µM), for inactives: at the highest dose activity change, negative = displacement, most hits filed as inhibitors; 0.074% of 350,000 active; note: % is set by controls: 0 for no effect and ±100 for the full control effect; nearly all actives have a fitted effect of over 20% in size
Target sequence (P02791 2-175 limits assumed): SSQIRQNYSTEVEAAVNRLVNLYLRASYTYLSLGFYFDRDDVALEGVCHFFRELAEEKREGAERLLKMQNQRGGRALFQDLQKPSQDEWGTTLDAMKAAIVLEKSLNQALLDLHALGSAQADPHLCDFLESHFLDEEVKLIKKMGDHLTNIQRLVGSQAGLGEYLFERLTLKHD
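Concentration-response curves derived by four-parameter Hill fitting of normalized fluorescence, where compounds displaced 1-AMA from 10 uM horse apoferritin following a brief 10 min room-temperature incubation; propofol titration acted as positive control.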
Chronic BCR inh: blocks chronic active B-cell receptor signaling; ABC-DLBCL IkBa-CBG/CBR reporter, luminescence ratio, 4 h; Potency, µM (highest dose often 46.1 µM), for inactives: at the top dose activity change, negative = inhibition, usual class: inhibitors; 0.05% of 340,000 active; active = well fitted inhibition curve with a large enough effect in the signal ratio, with a control signal flat, not every such curve was filed as active; inconclusive = small, poorly fitted or top-dose-only effect, or effect the other way, or a change in a side signal; the % refers to the signal ratio;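 note: plate controls were basal doxycycline-induced cells for no effect and cells given 10 µM MG132 for full effect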
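Doxycycline induced both beetle luciferases in TMD8 lymphoma cells; IKK-driven degradation limits the IkappaBalpha-fused green signal, while red luminescence normalises for cell number and nonspecific effects. Compounds tested up to 46 uM, 4 hrs.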
Numbers without * were called inactive; ? = inconclusive; . = no result shown; [ ] = another dose, or the depositor's remark. A selection: hits, their analogues and other compounds. The true share with any hit is near 1.1%. Unless noted, calls come from the whole dose curve; as a rule, active = well fitted curve in the direction sought with a large enough effect; inconclusive = small, poorly fitted or top-dose-only effect, or another doubt; inactive = no such curve, though single readings can be large; an effect the other way counts as inactive or inconclusive. Potency is the fitted concentration of half-maximal effect.

SMILES | 12-LOX inh | GRP78 ERSR act | Anesthetic bind | Chronic BCR inh
CCN(CCO)c1ccc(Nc2cc(-c3ccc(-c4ccccc4)cc3)ncn2)cc1 | 11µM* | -2% | . | .
O=C(O)c1ccc(N2CC3CC(C2)c2cccc(=O)n2C3)c(NC(=S)Nc2ccc(Br)cc2)c1 (configuration not stated) | 40µM* | 0% | -8% | 21%
O=C(Cn1nnc(-c2ccccc2)n1)Nc1ccc2c(c1)OCO2 | 69% | -3% | -8% | -7%
Cc1oc2cc(OCCN3CCN(CCO)CC3)ccc2c(=O)c1-c1ccc(Br)cc1 | 35µM* | . | . | .
CCOc1ccc(N2CC(C(=O)Nc3cccc(S(=O)(=O)N4CCCCC4)c3)CC2=O)cc1 (configuration not stated) | -5% | -5% | -21% | 0%
C=C1c2ccccc2O[C@H](C(=O)OCC)[C@@H]1C1CCCCC1 | 20µM* | -1% | . | 9%
O=C(Cc1csc2ccccc12)NCC1CC1 | ? | 2% | . | .
CC1(C)[C@H]2CC[C@@H](CN[S+](=O)([O-])c3ccccc3)[C@@H]1C2 | -29%[176 µM] | . | . | .
CN(/C=C/C(=C/C=[N+](C)c1ccccc1)OCCCS(=O)(=O)[O-])c1ccccc1 | ? | -2% | -12% | -18%
Cc1ccc(NC(=O)C2=C(c3ccccc3)NC(=S)NC2c2ccc(C(C)(C)C)cc2)cc1 (configuration not stated) | 14µM* | . | . | .
Oc1c(Br)cc(Br)cc1CNc1cccc2cccnc12 | 14µM* | -4% | -8% | ?
CC1=C[C@@H](CNC(=O)Cn2cnnn2)[C@H](C(C)C)C[C@H]1Cc1nc2ccccc2n1C | 10%[176 µM] | . | . | .
CC1(C)C2CC=C(/C=N/NC(=S)NCCc3ccccc3)C1C2 (configuration not stated) | 45µM* | -6% | 0% | -7%
COC(=O)C1=C(C)NC(C)=C(C(=O)OC)C1c1ccc(N(C)C)cc1 | -23% | -2% | -8% | 21µM*
CC(=O)N1CCC2(CC1)NC(=O)N(c1ccccc1)N2 | ? | -9% | -7% | ?
COc1ccc(CCC(=O)N2CCN(S(=O)(=O)c3cccc(Cl)c3)CC2)cc1 | 0% | -4% | . | 4%
Cc1ccc(NC(=O)c2nn(Cc3ccccc3)c(=O)c3ccccc23)cc1Cl | 7% | . | . | .
CCOc1ccccc1CN1CCCCCCNC(=O)CC1c1ccccc1 (configuration not stated) | 10% | . | . | .
CC(C(=O)NCc1cccnc1)N(c1ccc(Oc2ccccc2)cc1)S(C)(=O)=O (configuration not stated) | -5% | . | . | .
COc1ccc(CCNC(=S)NC(=O)c2ccc(Br)cc2)cc1OC | 28µM* | 1% | ? | ?
COc1ccc(C2=Nn3c(nnc3-c3ccc(OC)c(OC)c3)SC2)cc1 | . | . | -14% | .
COc1ccc(/C=N/NC(=O)c2ccc(CSc3nc(C)cc(C)n3)cc2)cc1O | -1% | 1% | 0% | 16µM*
Cc1ccc(S(=O)(=O)N/N=C/c2ccccc2O)cc1 | 11% | 0% | -10% | -1%
COc1ccc(CN2C(=O)c3cccnc3C2=O)cc1S(=O)(=O)NCc1ccc(C)o1 | -5% | 0% | -11% | 0%
NC(=O)NC(=O)CCN1CCOC(c2cccc(Br)c2)C1 (configuration not stated) | 11% | . | . | .
SMILES | 12-LOX inh | GRP78 ERSR act | Anesthetic bind | Chronic BCR inh
COc1cc(/C=C2/C(=O)NN(c3cccc(F)c3)C2=O)ccc1OC(=O)c1ccco1 | 45µM* | ? | 3% | -15%
COC(=O)C1=CNC=C(C(=O)OC)C1c1ccc(F)c(F)c1 | 41% | . | . | .
COc1ccccc1N(C)C(=O)Cc1noc2ccccc12 | 4% | . | . | .
COCCNC(=O)CCn1ccc2cc(S(=O)(=O)N3CCCCCC3)ccc21 | -19% | . | . | .
CCc1ccc(NC(=O)c2ncoc2-c2cccc(OC)c2)cc1 | -27% | . | . | .
CC(C)NS(=O)(=O)c1ccc(Cl)c(C(=O)NCc2ccc(-c3nc4ccccc4s3)o2)c1 | 16µM* | . | . | .
CCn1c(SCCOC)nnc1C1CC1 | -20% | . | . | .
COc1ccc(NS(=O)(=O)c2ccc(N3CCCC3)c(NC(=S)Nc3cccc(C)c3C)c2)cc1 | 16µM* | -2% | -12% | 5%
CCOC(=O)c1cc(-c2ccco2)nc2c1c(C)nn2CCC#N | ? | -5% | 52% | 14%
O=C(NCCCN1CCCc2ccccc21)C1Cn2cccc2C(=O)N1Cc1cccnc1 (configuration not stated) | 41% | . | . | .
COC(=O)c1c(C)[nH]c(C(=O)OC(C)C(=O)NC2CC2)c1C (configuration not stated) | 26% | . | . | .
Fc1ccc(Nc2cncc(-c3ccsc3)c2)cc1Cl | 40µM* | 3% | . | .
Cc1cc2c(cc1C)CSC(c1ccccc1O)SC2 | ? | 6% | ? | 11%
Cc1cc(N2C(=O)C(O)=C(C(=O)c3ccc(C)o3)C2c2ccc([N+](=O)[O-])cc2)no1 (configuration not stated) | 40µM* | -4% | -8% | 0%
COc1ccc(N(Cc2cccs2)C(=O)Nc2cccc(Cl)c2)cc1 | 16µM* | -1% | -1% | .
Cc1c(C)c(C)c(S(=O)(=O)Nc2cc(Cl)ccc2C(=O)N(C)C)c(C)c1C | 40µM* | . | . | .
C[C@@H](NCc1cccc(Cl)c1)c1onc(-c2ccc(F)cc2)c1C(=O)O | 28µM* | . | . | .
N#Cc1cc(O)c(-n2nnc3ccccc32)cc1C#N | -19% | -4% | -10% | 12%
O=C(Cc1ccc(F)cc1)N1CCC2(CC1)NC(=O)N(c1ccccc1Cl)N2 | 1.3µM* | . | . | .
CCOC(=O)C1=C(O)c2ccccc2C(=O)/C1=C\c1ccc(C)cc1 | 10µM* | -13% | -19% | ?
COc1cc(NS(=O)(=O)c2ccc(NC(=S)NC(C)=O)cc2)nc(OC)n1 | 0% | -2% | . | .
Cc1cc(C)c2c(c1)NC(C(=O)O)C1CC=CC21 (configuration not stated) | 7.9µM* | -4% | 5% | 0%
Nc1nc(CN2CCC(O)CC2)nc2ccccc12 | -27% | . | . | .
O=C(O)c1cccc(-n2sc3ccccc3c2=O)c1 | 11µM* | -2% | . | ?
COc1ccc(CNC(=O)C2CCN(S(=O)(=O)c3ccc4nc5c(c(C(=O)O)c4c3)CCCC5)CC2)cc1 | ? | -2% | 1% | 10%
SMILES | 12-LOX inh | GRP78 ERSR act | Anesthetic bind | Chronic BCR inh
CCC1Oc2ccc(NC(=O)COC)cc2CN(Cc2cc(F)cc(F)c2)C1=O (configuration not stated) | 6% | . | . | .
CC(C)c1ccc(/C=C/C(=O)N2CCN(C/C=C/c3ccccc3)CC2)cc1 | 15% | . | . | .
O=C(O)C(c1ccccc1)N1C(=O)/C(=C\c2ccc(-c3ccccc3Cl)o2)SC1=S (configuration not stated) | 16% | 2% | 4% | ?
c1cncc(-c2cncnc2NCc2cccs2)c1 | 7.9µM* | -2% | . | .
Cc1ccc(S(=O)(=O)/N=C2/NC(=O)/C(=C/c3ccccc3)S2)cc1 | 13µM* | 9% | -22% | ?
CCC1(c2ccc(Cl)cc2)NC(=S)N(c2ccccc2)N1 (configuration not stated) | 16µM* | 5% | -1% | ?
O=C(c1ccccc1Cl)N1C[C@@H](CO)[C@H](c2ccncc2)C1 | 15% | . | . | .
CCCOc1ccc(/C(O)=C2\C(=O)C(=O)NC2c2ccc(Cl)cc2)cc1 (configuration not stated) | -62% | . | . | .
